The source of these data is paper PMC7862700, “An all-to-all approach to the identification of sequence-specific readers for epigenetic DNA modifications on cytosine”.

Common to all, as to test: DAPPL (digital affinity profiling via proximity ligation, sequencing); 10 mM Tris-HCl pH 7.5, 50 mM NaCl, 1 mM DTT, 4% glycerol, room temperature, 30 min; GST-TFs on glutathione beads, 16-mer random dsDNA library, 0.1% formaldehyde crosslink after washing; high values mean tight binding
Holding throughout (conditions): protein: recombinant; tags: N-terminal GST; dsDNA, one strand shown

Assay [1] addresses T1, ERF (Homo sapiens, UniProt P50548 1-548).
T1 sequence: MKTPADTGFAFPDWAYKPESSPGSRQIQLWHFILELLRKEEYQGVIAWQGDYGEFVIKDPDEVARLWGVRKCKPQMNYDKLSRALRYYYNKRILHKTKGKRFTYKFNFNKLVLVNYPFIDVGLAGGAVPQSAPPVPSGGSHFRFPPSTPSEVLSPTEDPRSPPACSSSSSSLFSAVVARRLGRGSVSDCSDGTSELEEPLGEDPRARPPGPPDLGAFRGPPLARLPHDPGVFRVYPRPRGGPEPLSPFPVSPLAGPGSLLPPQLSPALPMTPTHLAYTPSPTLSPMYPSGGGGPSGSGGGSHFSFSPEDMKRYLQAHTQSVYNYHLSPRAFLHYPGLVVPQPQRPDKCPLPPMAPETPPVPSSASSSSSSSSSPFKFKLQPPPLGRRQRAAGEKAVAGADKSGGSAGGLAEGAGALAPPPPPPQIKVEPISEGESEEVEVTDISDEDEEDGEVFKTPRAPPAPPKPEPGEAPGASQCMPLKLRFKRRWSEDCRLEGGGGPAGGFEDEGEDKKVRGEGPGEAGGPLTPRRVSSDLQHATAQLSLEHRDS
Summed up: (§1)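 Beads coated with glutathione captured GST-fused human transcription factors that had been expressed in yeast, and the factors were then given DNA barcodes and pooled with a tag-only sample. The pools were incubated with 200 nmole of a random double-stranded 16-mer DNA library in Tris/NaCl/DTT/glycerol buffer for 30 min at room temperature, washed, crosslinked with 0.1% formaldehyde and proximity-ligated with BsaI/T4 ligase at 37 °C for 1 h. PCR amplification and Illumina NextSeq500 sequencing came last. Binding signal is each hexamer's read frequency for a factor divided by its frequency for the tag-only sample.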

For assay [2], the target named is T2, ETV3L (Homo sapiens, UniProt Q6ZN32 1-361).
T2 sequence: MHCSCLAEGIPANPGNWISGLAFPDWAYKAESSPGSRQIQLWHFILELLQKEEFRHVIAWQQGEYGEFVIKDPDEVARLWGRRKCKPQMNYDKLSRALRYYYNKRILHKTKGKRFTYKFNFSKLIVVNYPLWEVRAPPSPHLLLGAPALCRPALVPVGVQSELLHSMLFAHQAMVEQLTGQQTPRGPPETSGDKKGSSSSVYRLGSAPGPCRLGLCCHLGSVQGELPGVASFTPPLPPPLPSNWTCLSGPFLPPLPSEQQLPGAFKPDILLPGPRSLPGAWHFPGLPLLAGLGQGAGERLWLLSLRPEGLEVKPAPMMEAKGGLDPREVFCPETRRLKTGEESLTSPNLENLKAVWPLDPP
The method in brief:
as §1

Assay [3] deals with T3, ETS2 (Homo sapiens, UniProt P15036 1-469).
T3 sequence: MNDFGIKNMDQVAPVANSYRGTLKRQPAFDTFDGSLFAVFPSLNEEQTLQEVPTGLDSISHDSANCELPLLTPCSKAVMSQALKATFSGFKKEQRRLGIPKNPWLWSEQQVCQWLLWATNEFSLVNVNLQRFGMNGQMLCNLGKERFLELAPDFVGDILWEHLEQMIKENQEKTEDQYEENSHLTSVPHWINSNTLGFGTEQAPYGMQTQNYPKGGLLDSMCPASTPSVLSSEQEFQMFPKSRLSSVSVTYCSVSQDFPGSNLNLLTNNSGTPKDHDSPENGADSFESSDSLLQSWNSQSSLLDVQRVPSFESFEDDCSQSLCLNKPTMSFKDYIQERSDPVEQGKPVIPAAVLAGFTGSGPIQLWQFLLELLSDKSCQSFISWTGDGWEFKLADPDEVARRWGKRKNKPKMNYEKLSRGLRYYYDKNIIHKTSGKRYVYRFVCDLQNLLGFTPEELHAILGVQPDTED
The method in brief: as §1

The target of assay [4] is T4, SPDEF (Homo sapiens, UniProt O95238 1-335).
T4 sequence: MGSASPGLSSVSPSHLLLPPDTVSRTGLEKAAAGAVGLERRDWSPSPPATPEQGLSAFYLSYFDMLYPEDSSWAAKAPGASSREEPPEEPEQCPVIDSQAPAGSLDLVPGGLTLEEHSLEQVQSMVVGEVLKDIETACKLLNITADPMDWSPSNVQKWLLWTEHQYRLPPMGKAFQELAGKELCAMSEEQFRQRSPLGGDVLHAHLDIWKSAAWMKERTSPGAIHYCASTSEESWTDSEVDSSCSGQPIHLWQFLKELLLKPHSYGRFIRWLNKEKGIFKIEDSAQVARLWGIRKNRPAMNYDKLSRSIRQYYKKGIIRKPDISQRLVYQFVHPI
Summed up: as §1

The target in assay [5] is T5, ETV7 (Homo sapiens, UniProt Q9Y603 1-341).
T5 sequence: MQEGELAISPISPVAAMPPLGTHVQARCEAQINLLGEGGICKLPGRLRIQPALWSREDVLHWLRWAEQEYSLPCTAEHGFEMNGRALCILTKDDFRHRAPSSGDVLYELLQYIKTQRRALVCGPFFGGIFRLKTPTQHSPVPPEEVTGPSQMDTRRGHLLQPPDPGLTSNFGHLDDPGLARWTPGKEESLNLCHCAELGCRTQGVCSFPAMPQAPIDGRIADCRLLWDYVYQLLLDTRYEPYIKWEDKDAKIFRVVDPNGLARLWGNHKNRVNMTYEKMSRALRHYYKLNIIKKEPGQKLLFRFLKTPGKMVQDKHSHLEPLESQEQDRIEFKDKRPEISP
Summed up: as §1

Assay [6] concerns the target T6, ELF5 (Homo sapiens, UniProt Q9UKW6-2 1-255).
T6 sequence: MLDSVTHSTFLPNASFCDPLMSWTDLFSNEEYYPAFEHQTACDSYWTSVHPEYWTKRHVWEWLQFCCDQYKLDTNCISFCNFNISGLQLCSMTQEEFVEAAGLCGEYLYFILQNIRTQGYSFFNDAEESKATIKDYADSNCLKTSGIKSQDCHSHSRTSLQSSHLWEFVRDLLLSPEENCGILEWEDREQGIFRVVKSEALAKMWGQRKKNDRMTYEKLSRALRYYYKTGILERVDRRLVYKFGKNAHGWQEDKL
Summed up:
as §1

The target of assay [7] is T7, ETV3 (Homo sapiens, UniProt P41162-2 1-143).
T7 sequence: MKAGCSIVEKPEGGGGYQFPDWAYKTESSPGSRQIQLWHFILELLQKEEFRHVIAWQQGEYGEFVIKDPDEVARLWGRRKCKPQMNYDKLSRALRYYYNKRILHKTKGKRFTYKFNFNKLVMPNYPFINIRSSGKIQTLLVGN
Summed up:
as §1

Assay [8] has as its target ETV6 (Homo sapiens, UniProt P41212 1-452). Summed up:
as §1

Chain of ETV6 (P41212 whole entry): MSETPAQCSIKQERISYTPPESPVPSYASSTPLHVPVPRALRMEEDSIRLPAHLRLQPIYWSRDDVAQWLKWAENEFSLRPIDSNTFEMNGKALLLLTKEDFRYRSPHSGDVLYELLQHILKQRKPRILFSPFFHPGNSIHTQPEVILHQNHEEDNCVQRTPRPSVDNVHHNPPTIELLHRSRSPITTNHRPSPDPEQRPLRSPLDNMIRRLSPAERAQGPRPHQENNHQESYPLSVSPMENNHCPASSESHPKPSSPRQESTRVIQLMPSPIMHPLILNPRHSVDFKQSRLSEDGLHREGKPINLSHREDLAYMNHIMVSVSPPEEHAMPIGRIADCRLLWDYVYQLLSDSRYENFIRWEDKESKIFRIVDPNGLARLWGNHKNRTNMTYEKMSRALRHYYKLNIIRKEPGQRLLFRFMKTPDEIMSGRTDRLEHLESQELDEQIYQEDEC

In the case of CTTAGA, the binding signal in assay [1] is 1.18 fold enrichment (6-mer frequency, TF over GST control); in assay [2] it was 1.17 fold enrichment (6-mer frequency, TF over GST control); in assay [3], 1.06 fold enrichment (6-mer frequency, TF over GST control); in assay [4], 1.16 fold enrichment (6-mer frequency, TF over GST control); in assay [5] it was 1.07 fold enrichment (6-mer frequency, TF over GST control); in assay [6] it was 1.04 fold enrichment (6-mer frequency, TF over GST control). The binding signal was 1.07 fold enrichment (6-mer frequency, TF over GST control) in assay [7] and 1.11 fold enrichment (6-mer frequency, TF over GST control) in assay [8].

As for CTCTGG, the binding signal in assay [1] was 1.36 fold enrichment (6-mer frequency, TF over GST control); in assay [2], 1.45 fold enrichment (6-mer frequency, TF over GST control); in assay [3] it was 1.19 fold enrichment (6-mer frequency, TF over GST control); in assay [4], 1.19 fold enrichment (6-mer frequency, TF over GST control); in assay [5], 1.33 fold enrichment (6-mer frequency, TF over GST control); in assay [6], 1.21 fold enrichment (6-mer frequency, TF over GST control). Further, the binding signal is 1.31 fold enrichment (6-mer frequency, TF over GST control) in assay [7] and 1.39 fold enrichment (6-mer frequency, TF over GST control) in assay [8].

As to ACCGAC, the binding signal in assay [1] was 1.29 fold enrichment (6-mer frequency, TF over GST control); in assay [2], 1.44 fold enrichment (6-mer frequency, TF over GST control); in assay [3] it was 1.38 fold enrichment (6-mer frequency, TF over GST control); in assay [4], 1.37 fold enrichment (6-mer frequency, TF over GST control); in assay [5], 1.25 fold enrichment (6-mer frequency, TF over GST control); in assay [6], 1.25 fold enrichment (6-mer frequency, TF over GST control). In addition, the binding signal was 1.27 fold enrichment (6-mer frequency, TF over GST control) in assay [7] and 1.41 fold enrichment (6-mer frequency, TF over GST control) in assay [8].

With AAACTC, the binding signal was 1.24 fold enrichment (6-mer frequency, TF over GST control) in assay [1]; 1.17 fold enrichment (6-mer frequency, TF over GST control) in assay [2]; 1.19 fold enrichment (6-mer frequency, TF over GST control) in assay [3]; 1.07 fold enrichment (6-mer frequency, TF over GST control) in assay [4]; 1.24 fold enrichment (6-mer frequency, TF over GST control) in assay [5]; 1.21 fold enrichment (6-mer frequency, TF over GST control) in assay [6]. Also, the binding signal in assay [7] was 1.15 fold enrichment (6-mer frequency, TF over GST control); in assay [8] it was 1.25 fold enrichment (6-mer frequency, TF over GST control).

Regarding TACGTA, the binding signal in assay [1] is 1.3 fold enrichment (6-mer frequency, TF over GST control); in assay [2], 1.38 fold enrichment (6-mer frequency, TF over GST control); in assay [3], 1.42 fold enrichment (6-mer frequency, TF over GST control); in assay [4], 1.35 fold enrichment (6-mer frequency, TF over GST control); in assay [5] it was 1.15 fold enrichment (6-mer frequency, TF over GST control); in assay [6], 1.31 fold enrichment (6-mer frequency, TF over GST control). The binding signal in assay [7] is 1.37 fold enrichment (6-mer frequency, TF over GST control); in assay [8], 1.32 fold enrichment (6-mer frequency, TF over GST control).

In the case of CTGAAC, the binding signal in assay [1] was 1.33 fold enrichment (6-mer frequency, TF over GST control); in assay [2], 1.3 fold enrichment (6-mer frequency, TF over GST control); in assay [3], 1.32 fold enrichment (6-mer frequency, TF over GST control); in assay [4], 1.47 fold enrichment (6-mer frequency, TF over GST control); in assay [5], 1.21 fold enrichment (6-mer frequency, TF over GST control); in assay [6], 1.41 fold enrichment (6-mer frequency, TF over GST control). For the same sequence, the binding signal in assay [7] was 1.47 fold enrichment (6-mer frequency, TF over GST control); in assay [8], 1.29 fold enrichment (6-mer frequency, TF over GST control).
